PubChem BioAssay AID2280 (The Scripps Research Institute Molecular Screening Center, 2010)
In all, about 320,000 compounds went through this assay and about 1,400 (0.44%) were called active.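 The calls were made as follows: active = percent inhibition above a per-plate cutoff, the plate mean of test compounds plus 3 SD (cut at about 30% in these data); inactive = the rest.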 The sample as a whole holds a higher share of actives than the screen did.

Molecular target: Female germline-specific tumor suppressor gld-1 (Caenorhabditis elegans) (UniProt Q17339)
Assay: small molecules blocking C. elegans GLD-1 RNA recognition – biochemical, fluorescence polarization, primary screen (AID 2280);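 also: 0% = DMSO wells with GLD-1 and probe and 100% = wells lacking GLD-1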
Details: purified GLD-1 + fluorescein TGE RNA, at 5.96 µM, hits give high values

Sequence of Female germline-specific tumor suppressor gld-1 (Caenorhabditis elegans) (Q17339 whole entry, looked up): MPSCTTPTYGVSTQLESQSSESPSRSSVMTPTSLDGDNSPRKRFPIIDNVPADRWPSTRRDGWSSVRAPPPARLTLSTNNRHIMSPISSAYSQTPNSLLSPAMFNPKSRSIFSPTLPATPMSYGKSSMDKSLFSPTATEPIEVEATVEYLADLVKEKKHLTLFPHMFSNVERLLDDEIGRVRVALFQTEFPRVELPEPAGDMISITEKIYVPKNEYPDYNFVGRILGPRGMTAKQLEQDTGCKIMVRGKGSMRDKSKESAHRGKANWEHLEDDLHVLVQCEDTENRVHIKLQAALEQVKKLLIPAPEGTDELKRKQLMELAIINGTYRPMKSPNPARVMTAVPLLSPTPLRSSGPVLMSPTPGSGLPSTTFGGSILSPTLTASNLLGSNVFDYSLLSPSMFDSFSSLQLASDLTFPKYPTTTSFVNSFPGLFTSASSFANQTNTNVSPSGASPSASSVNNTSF

inhibition, inactive:
CSc1ccc(S(=O)(=O)N2CCC(C(=O)NCc3ccncc3)CC2)cc1 -3.16%
CC(C)c1ccc(C2C(C(=O)c3ccco3)=C(O)C(=O)N2CC2CCCO2)cc1 (centres undefined) 4.96%
Cc1ccc(C2(C)NC(=O)N(CC(=O)N3CC(=O)Nc4ccccc43)C2=O)cc1 (centres undefined) -0.04%
CCN1CCC2(CCN(Cc3cn[nH]c3-c3ccc(OC)c(F)c3)C2)C1 (centres undefined) 6.39%
O=C(COC(=O)c1ccc(F)cc1)Nc1ccc2c(c1)OCO2 0.03%
O=C(COC(=O)c1cccc(Br)c1)Nc1cccc2c1C(=O)c1ccccc1C2=O 7.63%
CCN(CC(=O)Nc1ccccc1OC)C(=O)CC1CC2CCC1C2 (centres undefined) -0.14%
COc1cccc(-n2c(SCC(=O)NC3CCS(=O)(=O)C3)nc3ccccc3c2=O)c1 (centres undefined) 1.53%
COC(=O)c1cc(C(=O)N(Cc2ccccc2)c2ccccn2)cc([N+](=O)[O-])c1 3.82%
Cc1ccc(O)c(NC(=O)c2cc(-c3ccco3)on2)c1 1.89%
CCCOc1ccc(N2C(=O)CC(N(CCc3ccc(S(N)(=O)=O)cc3)C(C)=O)C2=O)cc1 (centres undefined) -1.23%
CC(OC(=O)c1ccc2noc(-c3ccccc3)c2c1)C(N)=O (centres undefined) 6.97%
C[C@H](NC(=O)c1nc[nH]c1C(=O)N[C@@H](C)C(=O)OC(C)(C)C)C(=O)OC(C)(C)C 0.74%
CCOCCOCCC(C(=O)O)P(=O)(c1ccccc1)c1ccccc1 (centres undefined) 6.44%
COc1cc(/C=C2\Oc3ccc(C#Cc4ccc(O)cc4)cc3C2=O)cc(OC)c1 -7.59%
CSc1ccccc1NC(=O)C(C)N1C(=O)c2ccccc2S1(=O)=O (centres undefined) -0.85%
CCn1c(SCc2ccccc2)nc2cc(OC)c(OC)cc2c1=O -3.64%
CCC(=NC1CC(C)(C)NC(C)(C)C1)C1=C(O)CC(C)(C)CC1=O 0.57%
COC(=O)CN1C(=O)N/C(=C/c2ccc(OC)c(C)c2OC)C1=O 9.69%
Cc1cc(=O)oc2cc(OCC3CC(c4ccccc4Cl)=NO3)ccc12 (centres undefined) 4.3%
O=C(NC1CCCC1)C(=O)c1c[nH]c2ccccc12 6.85%
O=C(CN1CCN(Cc2ccc(F)cc2Cl)C1=O)NCc1cccs1 5.83%
CC(=O)N1CCN(S(=O)(=O)c2cccc(C(=O)NC3CCC(C)CC3)c2)CC1 (centres undefined) 1.54%
CC1(C)CC[C@]2(C(=O)O)CC[C@]3(C)C(=CCC4[C@@]5(C)CC[C@H](O)C(C)(C)C5[C@H](O)C[C@]43C)[C@@H]2C1 (some centres undefined) 1.49%
O=S(=O)(c1ccc(Cl)cc1)N1CCCN(c2ccc(C(F)(F)F)cn2)CC1 3.79%
CC1(OC(=O)C2CCCC2)C(=O)C=C2C=C(c3ccc(C#N)cc3)OC=C2C1=O (centres undefined) 17.8%
O=C(NCCN1CCOCC1)[C@H](Cc1ccccc1)N1C(=O)c2ccccc2C1=O 5.89%
COc1cc2c(-c3ccc4c(c3)OCO4)c(-c3ccsc3)oc(=O)c2cc1OC 0.87%
CC1(C)CCc2nc(SCc3ccccc3)c(C#N)cc2C1 6.74%
CCOC(=O)N1CCN(c2cc(C)c([N+](=O)[O-])cc2F)CC1 -3.69%
C=CC[n+]1c(-c2ccc(C)cc2)csc1NNC(=O)Nc1ccccc1 -11.8%
O=C1CN(C(=O)COC(=O)c2cnc(Cl)c(Cl)c2)c2ccccc2N1 6.14%
O=S(=O)(c1ccc(-c2ccno2)s1)N1CCCCC1 0.96%
CSc1ccc(S(=O)(=O)Nc2cccc(F)c2)cc1 11.1%
O=C(c1cc(COc2ccc(F)cc2F)on1)N1CCOCC1 -0.95%
Cc1ccc(C(=O)NCC(=O)OCC(=O)Nc2cccc(S(=O)(=O)N3CCCC3)c2)cc1C 7.23%
COC(=O)CCCC1=CC2=CC(=O)C(C)(OC(=O)c3cccs3)C(=O)C2=CN1CC(C)C (centres undefined) 5.88%
COc1cc(N2CCCC2)c(OC)cc1/C=C(/C#N)c1cccc(Br)c1 -45.9%
COc1cc(C2C(C(=O)c3ccco3)=C(O)C(=O)N2c2cc(C)on2)ccc1OCc1ccccc1 (centres undefined) -1.87%
O=C(CN1CCOC1=O)N1CCCC(Nc2ccc(F)c(F)c2)C1 (centres undefined) -0.97%
COc1ccc2[nH]c(=O)c(CN(Cc3cccnc3)S(=O)(=O)c3ccccc3F)cc2c1 8.84%
CC(C)(C)CN1CCNC(=O)C1CC(=O)NC1Cc2ccccc2C1 (centres undefined) 8.53%
Cc1ccc(OCC(=O)Nc2ccc(C(=O)O)cc2NC(=O)COc2ccc(C)c(C)c2)cc1C 8.42%
CC(C)N(C(=O)COC(=O)c1ccccc1C(=O)N1CCN(c2ccc(F)cc2)CC1)C(C)C 6.66%
CNC(=S)NNC(=O)c1cccn(Cc2ccccc2)c1=O 3.04%
Nc1nonc1-c1nc2ccccc2n1Cc1ccc(F)cc1 1.28%
Cc1ccc(N(Cc2cc(=O)[nH]c3ccccc23)C(=O)CCl)cc1 0.28%
COc1ccc(C)cc1S(=O)(=O)N1CCN(S(=O)(=O)c2cc(C(=O)O)ccc2C)CC1 -3.62%

inhibition, active:
COc1ccc(-c2nc(CS(=O)CC(=O)NCc3ccccn3)c(C)o2)cc1 (centres undefined) 81.7%
Cc1cc2ccccc2n1CCC(=O)O 50.2%
C=CCSc1nnc(N2C(=O)C(O)=C(C(=O)c3ccco3)C2c2ccc(F)cc2)s1 (centres undefined) 44.5%
Cc1ccc(/C=N/NC(=O)COc2ccccc2-c2ccccc2)cc1 52.5%
CC(C)(C)OC(=O)NCCCC1=CC2=CC(=O)C(C)(OC(=O)c3ccco3)C(=O)C2=CO1 (centres undefined) 86.5%
COC/C=C/C1=CC2=CC(=O)C(C)(OC(=O)CCC(=O)OC)C(=O)C2=CO1 (centres undefined) 46.7%
COc1ccc(Nc2ccc([N+](=O)[O-])cn2)cn1 44.7%
CCCn1c(O)c(CN2CCCC(C)C2)c(C)c(C#N)c1=O (centres undefined) 41.2%
COC(=O)c1cc(CNC(=O)CC(C)c2ccccc2)ccc1OC (centres undefined) 31.6%
Nc1ccc2nc3c(=O)[nH]c(=S)[nH]c3nc2c1 172%
COCCOC(=O)c1sc(=S)n(CCOC)c1N 65.8%
